In all, about 310,000 compounds went through this assay and about 14,000 (4.5%) showed an effect of 50% or more. The effect is printed as a negative number. What follows is part of a selection rich in strong results, with near analogues and random picks from the rest.
Each molecule was assayed against human ether-à-go-go-related gene (hERG) potassium channel (human, UniProt Q12809) (assay: primary screen, population patch clamp on CHO cells stably expressing hERG; higher = less effect of the substance).
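Also: peak tail current of the secondary pulse compared with the same well before compound.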

Sequence of human ether-à-go-go-related gene (hERG) potassium channel (Q12809 whole entry, looked up): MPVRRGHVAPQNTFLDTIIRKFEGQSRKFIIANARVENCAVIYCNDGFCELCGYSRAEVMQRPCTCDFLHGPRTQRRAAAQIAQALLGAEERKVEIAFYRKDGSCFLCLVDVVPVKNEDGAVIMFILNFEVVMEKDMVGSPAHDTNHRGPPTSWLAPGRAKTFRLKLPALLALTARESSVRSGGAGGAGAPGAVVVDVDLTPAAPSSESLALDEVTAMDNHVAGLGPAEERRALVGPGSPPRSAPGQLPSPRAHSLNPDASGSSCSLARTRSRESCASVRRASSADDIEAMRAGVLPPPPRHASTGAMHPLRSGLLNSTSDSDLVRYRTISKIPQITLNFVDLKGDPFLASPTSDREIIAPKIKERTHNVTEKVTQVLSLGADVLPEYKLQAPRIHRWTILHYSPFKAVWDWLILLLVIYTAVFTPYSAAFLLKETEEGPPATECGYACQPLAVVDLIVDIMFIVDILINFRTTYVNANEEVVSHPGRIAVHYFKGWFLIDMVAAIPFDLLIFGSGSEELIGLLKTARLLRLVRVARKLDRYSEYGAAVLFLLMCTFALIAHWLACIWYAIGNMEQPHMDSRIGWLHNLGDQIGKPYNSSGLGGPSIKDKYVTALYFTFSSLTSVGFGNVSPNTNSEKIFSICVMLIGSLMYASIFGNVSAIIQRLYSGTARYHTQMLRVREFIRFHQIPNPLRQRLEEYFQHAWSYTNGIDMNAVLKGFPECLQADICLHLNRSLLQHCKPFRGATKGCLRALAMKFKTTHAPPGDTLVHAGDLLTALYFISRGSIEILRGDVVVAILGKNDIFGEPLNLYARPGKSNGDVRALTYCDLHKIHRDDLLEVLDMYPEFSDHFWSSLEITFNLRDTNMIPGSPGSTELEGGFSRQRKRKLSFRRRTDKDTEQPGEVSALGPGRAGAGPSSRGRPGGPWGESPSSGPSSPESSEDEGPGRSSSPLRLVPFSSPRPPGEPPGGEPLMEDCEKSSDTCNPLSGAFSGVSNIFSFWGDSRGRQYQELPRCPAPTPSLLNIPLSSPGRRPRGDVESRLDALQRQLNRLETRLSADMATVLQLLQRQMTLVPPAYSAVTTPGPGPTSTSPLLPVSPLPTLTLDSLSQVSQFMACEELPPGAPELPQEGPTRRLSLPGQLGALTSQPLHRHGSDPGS

SMILES	hERG current change (%, negative = inhibition) at 10uM [%]
O=C(c1ccc([N+](=O)[O-])cc1)N1CCN(C2=NS(=O)(=O)c3ccccc32)CC1	-46.2
CCCCN(C)C(=S)Nc1ccc(Oc2ccccc2)cc1	-2.38
Cc1ccsc1/C=N\NC(=O)c1cc(C(C)(C)C)[nH]n1	-9.77
O=C(Cc1ccc(S(=O)(=O)N2CCCC2)s1)N1CCOCC1	-0.493
Cc1ccc(OCC(=O)NCCNC(=O)COc2ccc(C)cc2)cc1	9.34
CC(C)CN1C(=O)c2ccc(C(=O)Nc3ccccn3)cc2C1=O	-14.7
Cc1cc(C(=O)N/N=C/c2c[nH]c3ccccc23)c(C)o1	-27.4
CCCOP(=O)(OCCC)C(Nc1ccc(C(C)C)cc1)c1ccc([N+](=O)[O-])cc1 (stereo not shown)	3.7
Cc1c(CNCCc2ccc(Cl)cc2)c(C(=O)O)c(C)n1Cc1ccccc1	-50.1
COc1ccc(-c2[nH]ncc2CNC(C)Cc2ccsc2)c(F)c1 (stereo not shown)	-36.1
COc1cc(-c2c(-c3cc(OC)c(OC)c(OC)c3)noc2C)ccc1F	13.6
CCOc1ccc2oc(C(=O)N3CCN(Cc4ccccc4)CC3)c(C)c2c1	-18.4
Cn1cnnc1SCC(=O)Nc1cc(S(=O)(=O)N2CCCCCC2)ccc1Cl	-17.8
Cc1ccc(-n2c(=O)[nH]cc(C(=O)Nc3ccc4c(c3)OCCO4)c2=O)cc1C	-5.33
O=C(COC(=O)c1cccc(F)c1)NC(=O)NC1CCCC1	5.55
O=C(NCc1ccccc1)C1CCCN(S(=O)(=O)c2cccs2)C1 (stereo not shown)	-0.56
Cc1cc(Cl)ccc1OCC(=O)NNC(=O)C1CCN(c2ncnc3sc(C)c(C)c23)CC1	5.64
Cc1cccc(C(=O)Nc2ccccc2NC(=O)c2cccc(C)c2)c1	8.24
Cc1ccc(SCC(=O)NC2CC2)cc1	13.3
CCN(CC)S(=O)(=O)c1cc(NC(=O)COc2ccc(C#N)cc2OC)ccc1C	-38.1
CC1=NN(C(=O)c2ccc(Cn3nc(C)c([N+](=O)[O-])c3C)o2)C(O)(C(F)(F)F)C1 (stereo not shown)	-52.8
CSc1ccc(C(=O)N2CCc3ccc(NC(=O)c4ccccn4)cc3C2)cc1	-4.13

SMILES	hERG current change (%, negative = inhibition) at 10uM [%]
Cc1ccc(C(=O)N2CC(=O)Nc3ccc(F)cc3C2c2ccccc2)cc1 (stereo not shown)	-4.56
CCOc1cc(-c2sc(Nc3cc(C)ccc3OC)n[n+]2-c2ccccc2)ccc1OC.[Cl-]	-68.7
CCOc1cc(N2CCOCC2)c(OCC)cc1NC(=O)CCS(=O)(=O)c1ccc(Cl)cc1	-35.5
CCCc1cc(=O)n2[nH]c(CCc3ccccc3)nc2n1	14.1
O=C(COc1ccc(Cl)cc1)Nc1cc2c3c(c1)CC(=O)N3CCC2	-57.1
Cc1cccc(N2CCN(CC(=O)Nc3ccccc3[N+](=O)[O-])CC2)c1C	-0.256
O=C(NCC(=O)N(Cc1ccccc1)C(C(=O)NC1CCCC1)c1ccncc1)c1ccco1 (stereo not shown)	5.71
O=C(NCC(=O)N1CCC2(CC1)NCCc1[nH]cnc12)c1cccc(Cl)c1	12.5
COC(=O)C1=C(c2ccc3ccccc3c2)C[C@@H]2CC[C@H]1N2C(=O)N1CCCCC1	2.21
OCC1(CCc2ccccc2)CCN(Cc2cnc(N3CCCC3)s2)CC1	-70.3
COc1ccc(OC(=O)c2cccc([N+](=O)[O-])c2)c(C(=O)/C=C/c2cccs2)c1	3.99
CN(Cc1cn[nH]c1-c1ccc(-c2ccccc2)cc1)CC1CCOCC1	-46.2
COc1ccc(C(=O)NC2CC(C)(C)Cc3c2cnn3-c2ccccc2)c(OC)c1 (stereo not shown)	-2.5
CN(C)CCC(Oc1ccccc1OCc1ccccc1)c1ccccc1.O=C(O)C(=O)O (stereo not shown)	-68.6
CCCNC(=O)C(Cc1cccc(OC)c1)NC(=O)c1ccc(C#N)cc1 (stereo not shown)	-7.8
Cc1nc2ccccc2c(=O)n1-c1cccc(NS(=O)(=O)c2ccccc2)c1	-20.9
CCc1cc(C(=O)c2ccc(OC)cc2)c(NC(=O)CN2CCCCC2)s1	5
Cc1cc(C)n(C(=O)CSc2nc3ccccc3o2)n1	19.3
O=C(C1CCN(c2nnc(-n3cccc3)s2)CC1)N1CCN(c2cccc(C(F)(F)F)c2)CC1	-22.8
CCc1ccc(OCC(=O)Nc2ccc(S(=O)(=O)N3CCCC3)cc2)c(Br)c1	-4.25
CCCCn1c(C)c(C(=O)O)c2cc(OC)ccc21	1.59

Reference: paper PMC4336329 (PLoS ONE, 2015)
